Screening data (PubChem BioAssay)
TDP43 rescue = TDP-43 toxicity inhibition in yeast | TDP-43 expressing yeast growth rescue, BacTiter-Glo, 24 h | Potency, µM (series often up to 46.1 µM), for inactives: at the highest dose growth rescue (activation), actives largely listed as activators | actives 1.8% (n = 410,000) | AID 652104; further: % of control where 0% means no effect; nearly all actives have a fitted effect of over 50% in size
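Cell-based yeast growth screen: TDP-43 expression induced in galactose, inoculum OD600=0.02 after raffinose pregrowth to mid-log. Read-out BacTiter-Glo luminescence at 24 hr, 30 deg C; inhibition of toxicity seen as signal increase.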
aSyn yeast inh = rescues yeast growth from alpha-synuclein toxicity | AID 652106 | Potency, µM (titrated, usually from 46.1 µM), for the others: top-dose growth rescue (activation), most hits filed as activators | actives 0.14% (n = 370,000) | Yeast expressing alpha-synuclein, growth rescue, BacTiter-Glo, 24 h; further: % of control where 0% means no effect; nearly all actives have a fitted effect of over 65% in size
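Galactose-induced alpha-syn yeast (OD600=0.02, raffinose-pregrown) + pinned cpd, 24 hr, 30 deg C; growth by BacTiter-Glo luminescence. Growth restoration scores as activation.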
Abeta rescue = compounds reversing amyloid beta toxicity in yeast; yeast expressing A-beta42, growth rescue, OD600, 48 h; response scale: 0% DMSO, 100% iron-clioquinol control; AID 1347071; Potency, µM (series often up to 46.1 µM), usual class: activators; actives 0.063% (n = 410,000); further: nearly all actives have a fitted effect of over 55% in size
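Yeast A-beta toxicity model in growth medium with pinned compounds, 48 h at 30 C; growth read as absorbance at 600 nm. Normalized to FeCl3/clioquinol equimolar mix (positive) and DMSO (negative).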
GRP78 ERSR act = induces the endoplasmic reticulum stress response in human glioma cells | AID 602332 | U87-MG GRP78 promoter luciferase reporter, 16 h | Potency, µM, inactives show at the top dose activation, hits mostly activators | actives 0.02% (n = 420,000); further: series mostly up to about 76 µM; % of control where 0% means no effect; nearly all actives have a fitted effect of over 35% in size
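ERSR induction read as luciferase luminescence (Bright-Glo, 10 min at room temperature) in stably transfected human U87-MG glioma cells exposed to compounds for 16 h, using GRP78 as sensor.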
MBNL1-CUG inh = blocks human MBNL1 binding to CUG repeat RNA | TR-FRET MBNL1-His/biotin-(CUG)12 binding, 665/545 ratio | Potency, µM (highest dose often 57.5 µM), for inactives: top-dose activity change, negative = inhibition, hits mostly inhibitors | actives 0.036% (n = 280,000); active means well fitted inhibition curve with a large enough effect in the signal ratio, with a control signal flat, not every such curve was filed as active; inconclusive means small, poorly fitted or top-dose-only effect, or effect the other way, or a change in a side signal; inactive means no such curve, though single readings can be large or run the other way; the % refers to the signal ratio; further: on the % scale 0 is the no-effect control and ±100 the full control effect
Target sequence (Q9NR56 whole entry, looked up): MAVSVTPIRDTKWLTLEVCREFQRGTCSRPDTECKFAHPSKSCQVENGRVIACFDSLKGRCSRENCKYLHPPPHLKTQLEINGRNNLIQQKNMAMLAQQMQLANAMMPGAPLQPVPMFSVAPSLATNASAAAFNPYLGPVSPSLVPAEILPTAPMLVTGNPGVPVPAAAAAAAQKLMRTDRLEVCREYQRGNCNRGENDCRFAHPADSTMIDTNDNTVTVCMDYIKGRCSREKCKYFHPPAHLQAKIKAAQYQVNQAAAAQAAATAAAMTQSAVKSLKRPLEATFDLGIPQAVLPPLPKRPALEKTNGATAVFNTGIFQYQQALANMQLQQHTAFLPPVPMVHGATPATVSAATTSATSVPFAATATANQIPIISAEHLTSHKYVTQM
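TR-FRET between His-tagged MBNL1 and biotin-(CUG)12 RNA, detected with Tb anti-His antibody (0.055 ng/ul) and streptavidin-XL665 (5 nM), 60 min at room temperature. Compounds titrated 92 nM to 58 uM; 665/545 nm ratio normalized to buffer and complex controls.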
FUS yeast rescue = suppressors of FUS proteinopathy in yeast; S. cerevisiae FUS-expressing, growth rescue, OD600, 24 h; Potency, µM (titrated, usually from 76.6 µM), usual class: activators; actives 0.24% (n = 390,000); AID 1347120;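 further: plate controls were DMSO vehicle for no effect and reference control for full effect; nearly all actives have a fitted effect of over 55% in size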
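Read-out: OD at 600 nm after 24hr at 30C, reporting rescue of FUS-induced yeast toxicity. Cells at OD 0.005 in galactose (2%) minimal medium; compounds tested in a dilution series; CP55940 titration from 92uM final as control.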
The depositor's hits bear a star; i = inactive; ? = inconclusive; · = not tested or not shown; ! = not active in a repeat. Rows were chosen to be rich in hits. Some 2% of all compounds tested hit in one or more screens of this group. Unless noted, the call rests on the fitted dose curve; in most records, active means well fitted curve in the direction sought with a large enough effect; inconclusive means small, poorly fitted or top-dose-only effect, or another doubt; inactive means no such curve, though single readings can be large; an effect the other way counts as inactive or inconclusive. Potency means the concentration at half of the fitted maximal effect.

SMILES | TDP43 rescue | aSyn yeast inh | Abeta rescue | GRP78 ERSR act | MBNL1-CUG inh | FUS yeast rescue
COC(=O)[C@]12C[C@H](CC(=O)NCc3cccc4ccccc34)C(=O)N(Cc3ccc4c(c3)OCO4)C1=C[C@H](C(C)C)O[C@@H]2C1CC1 | · | · | · | · | · | 12.6µM*
COc1cccc(C(=O)OCC(=O)c2ccc(Br)s2)c1OC | 1.78µM* | -4.7% | i | 3.1% | · | i
COC(=O)[C@]1(CNC(=O)c2cc(F)ccc2F)CC(=O)N(C)[C@@H]1c1ccccc1 | · | · | · | · | · | i
Cc1ccc(-c2noc(/C=C/c3ccccc3)n2)cc1 | -16.1% | -14.1% | i | 6.4% | -9.9% | i
COC(=O)c1ccc(NS(=O)(=O)c2ccc(SC)cc2)cc1 | -8.9% | -11.5% | i | -2.9% | -12.0% | i
CCOc1ccc(-c2nc3n(c(=O)c2C#N)CCCS3)cc1 | 26.6% | 1.7% | i | 4.5% | 23.8% | i
COc1ccc(-n2ncc3c(N4CCC(C)CC4)ncnc32)cc1 | 14.1µM* | -8.2% | i | -8.2% | 8.6% | i
O=[N+]([O-])c1ccc(Nc2nccc(Cl)n2)cc1 | 5.62µM* | 2.9% | i | 15.1% | · | i
C[N+]1(C)CCN(C[C@@](O)(c2ccccc2)C2CCCCC2)CC1 | · | · | · | -3.5% | · | ·
Clc1ccccc1/C=N/NC1=Nc2cccc3cccc1c23 | 26.6% | -2.3% | i | -2.0% | ? | ·
COCCN(C)C(=O)c1cnn(-c2ncc3c(n2)-c2ccccc2CC3)c1C | · | · | · | 0.9% | · | ·
CCOC(=O)c1ccc(NC(=O)c2nc[nH]c2C(=O)NCC(=O)OC(C)(C)C)cc1 | 22.4µM* | 10.5% | ? | -4.0% | 6.7% | ?
S=c1[nH]nc(-c2cc(-c3ccccc3)n[nH]2)n1N=Cc1c[nH]c2ccccc12 | · | · | · | · | · | i
Cc1cc2ccccc2n1CCNC(=O)c1cccc(Cl)c1 | 14.1µM* | · | i | 1.8% | · | i
O=C(c1ccnc(-n2cnnn2)c1)N1CCOc2ccc(C(O)CCc3ccccc3)cc2C1 (configuration not stated) | · | · | · | -0.2% | · | ·
COc1cc(OC)c(OC)cc1CN1CCOc2ccc(CN3C[C@@H](C)O[C@@H](C)C3)cc2C1 | · | · | · | -5.2% | · | ·
COc1ccc2ccccc2c1/C=N/Nc1cccc(C(=O)O)c1 | 20µM* | 6.9% | i | 0.1% | ? | i
Cc1occc1C(=O)Nc1cccc(-c2nc(CNC(=O)c3cc(-c4ccccc4)n[nH]3)c(C)o2)c1 | · | · | · | 1.7% | · | ·
Cc1cccc(-c2csc(N)c2C(=O)OC(C)C)c1 | 12.6µM* | 7.5% | i | -2.1% | 0.4% | i
CC(=O)c1ccccc1OC(=O)c1ccc(-c2ccccc2)cc1 | 25.1µM* | -15.8% | i | 2.9% | · | i
Cc1ccc(C(=O)NCCNc2ccc([N+](=O)[O-])cc2C(F)(F)F)cc1 | 9.4% | -1.4% | i | -4.2% | · | i
COc1ccc(-c2cc3c(c4c2ccn4C)C2CCC3C2)cc1 (configuration not stated) | 35.5µM* | -7.4% | i | -1.9% | · | i
CC(Oc1ccccc1)C(=O)Nc1nc(-c2ccncc2)cs1 (configuration not stated) | 10.7% | -4.0% | i | 2.0% | · | i
CCOC(=O)CC[C@@]1(C(=O)OCC)C[C@@H](CC(=O)NCc2ccc(OC)c(OC)c2)C(=O)N2CCCC=C21 | · | · | · | · | · | i
Cc1cccc(Nc2c3c(nc4nncn24)CCC3)c1 | 17.8µM* | · | i | · | · | i
SMILES | TDP43 rescue | aSyn yeast inh | Abeta rescue | GRP78 ERSR act | MBNL1-CUG inh | FUS yeast rescue
O=S(=O)(NCc1ccccc1Cl)c1ccc(-c2cnc(C3CC3)o2)cc1 | 22.4µM* | · | i | -1.6% | · | i
COCCCN1C(=O)[C@H](CC(=O)N2CCN(C(=O)C3CC3)CC2)[C@]2(C(=O)OC)CCCCC=C12 | · | · | · | · | · | i
O=C(NC1CC1)c1cc2c(s1)-c1ccccc1OC2 | ? | -13.7% | i | 1.5% | ? | i
O=C(NCc1ccccc1)C1Cc2c(-c3ccc4c(c3)OCO4)ccnc2O1 (configuration not stated) | 35.5µM* | 2.7% | i | -4.5% | · | i
CCOC(=O)c1[nH]c2c(c1Cc1ccccc1)C(=O)CC(c1ccccc1)C2 (configuration not stated) | 12.6µM* | · | i | 1.3% | · | i
Cc1ccc(C=Nn2c(-c3n[nH]c4c3CCC4)n[nH]c2=S)o1 | · | · | · | · | · | i
Cc1ccc(C)c(OCCC(=O)OCC(=O)N2CCN(S(=O)(=O)c3ccc(Cl)cc3)CC2)c1 | ? | 11.0% | i | -0.8% | · | i
CSc1ccc(Cl)c(C(=O)N2CCOc3ccccc32)c1 | ? | 0.8% | i | -5.0% | -4.3% | i
Cc1cccc(CSc2nnc(-c3ccco3)o2)c1 | 17.8µM* | -11.8% | i | -1.3% | -1.4% | i
CC1(C)CCC[C@@]2(C)CC=C(C(=O)O)[C@@H]3C[C@]312 | 11.2µM* | ? | i | -2.7% | · | i
CC1Cc2ccccc2N1C(=S)NC1CCCC1 (configuration not stated) | ? | -5.6% | 12.6µM* | 3.8% | 1.9% | i
CC(=O)Nc1cccc(-c2nc3ccc(NC(C)=O)cc3s2)c1 | -0.3% | -5.9% | i | -1.8% | ? | i
Cc1ccc(NC(=O)CCCCCC2NC(=O)NC2C)cc1 (configuration not stated) | -20.8% | -2.4% | i | -4.9% | 0.0447µM* | i
CCOc1ccc(Nc2c3c(nc4nncn24)CCC3)cc1 | 35.5µM* | · | i | -0.6% | · | i
Clc1ccc(OCCn2cnc(Cl)c2Cl)cc1 | 11.2µM* | 19.5% | ? | -7.1% | -6.3% | i
COc1cc(OC)c2nc(-c3cc4c(c(OC)c3)OCCN(C(=O)CC3NC(=O)c5ccccc53)C4)cc(C)c2c1 (configuration not stated) | · | · | · | -1.0% | · | ·
C=CCc1cccc(/C=N/NC(=O)CNc2cccc3ccccc23)c1O | 12.5% | ? | ? | -5.0% | -4.3% | i
CCOc1ccc(N(CC)C(=O)Cc2c(C(=O)O)n(C)c3ccccc23)cc1 | -24.8% | 1.5% | ? | -0.3% | 0.6% | i
CC1CCN(C2=NC(=O)/C(=C/c3ccccc3F)S2)CC1 | 12.6µM* | 7.8% | i | -5.1% | 122.8% | i
Oc1ccc(Nc2ccc3ccccc3c2)cc1 | 22.4µM* | -22.1% | i | 6.2% | · | i
CCCCN=C1NN=C(c2ccc3c(c2)OCCO3)CS1 | 16.7% | 4.6% | i | -8.5% | 5.4% | ?
COC(=O)c1ccc(CSc2nc(C(F)F)cc(C)c2C#N)o1 | 11.2µM* | 0.2% | i | -2.2% | · | i
